# From PubChem BioAssay AID1159580 (chemical genetic matrix, 2015)
# Values joined by “and” are separate entries in the source; they are usually repeats but may differ in a detail not shown here. Equal values may be shown once. The whole screen tested about 5,500 compounds, of which about 2,000 (36%) were called active. About 18% were inconclusive and are not listed. This is one part of the list. A number with no mark means an inactive call. Rule as the data show it: active = normalized growth mostly below about 0.91 (no sharp cut-off); inconclusive = no clear call, values can overlap the other calls; inactive = mostly above about 0.92.
# Test: chemical genetic growth profiling, strain panel (AID 1159580);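 also: tested at 20 µM; growth read once vehicle control cultures reached saturation at 30 °C; 1 = growth at the plate median or of vehicle wells; lower values mean less growth of the strain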
# Conditions: S. cerevisiae deletion strains, growth OD
smiles,measurement,setting,value
COc1c(O)cc2c(-c3ccccc3)cc(=O)oc2c1OC,normalized growth,"locus YAL021C, strain ccr4, hits give low values",0.994
same,normalized growth,"locus YAL026C, strain drs2, hits give low values",1.01
same,normalized growth,"locus YAL030W, strain snc1, hits give low values",0.992
same,normalized growth,"locus YBL061C, strain skt5, hits give low values",1.01
same,normalized growth,"locus YBR009C, strain hhf1, hits give low values",0.994
same,normalized growth,"locus YBR021W, strain FUR4, hits give low values",0.982
same,normalized growth,"locus YBR023C, strain chs3, hits give low values",0.994
same,normalized growth,"locus YBR171W, strain sec66, hits give low values",1.01
same,normalized growth,"locus YBR229C, strain ROT2, hits give low values",0.995
same,normalized growth,"locus YBR231C, strain swc5, hits give low values",1
same,normalized growth,"locus YBR279W, strain paf1, hits give low values",0.995
same,normalized growth,"locus YCL011C, strain gbp2, hits give low values",0.995
same,normalized growth,"locus YCL016C, strain dcc1, hits give low values",0.993
same,normalized growth,"locus YCL029C, strain bik1, hits give low values",0.964
same,normalized growth,"locus YCL061C, strain MRC1, hits give low values",0.994
same,normalized growth,"locus YCL069W, strain vba3, hits give low values",1.01
same,normalized growth,"locus YCR088W, strain abp1, hits give low values",0.995
same,normalized growth,"locus YDL005C, strain med2, hits give low values",0.99
same,normalized growth,"locus YDL035C, strain GPR1, hits give low values",1.05
same,normalized growth,"locus YDL040C, strain nat1, hits give low values",0.997
same,normalized growth,"locus YDL074C, strain BRE1, hits give low values",1.01
same,normalized growth,"locus YDL101C, strain DUN1, hits give low values",0.99
same,normalized growth,"locus YDL134C, strain PPH21, hits give low values",1.03
same,normalized growth,"locus YDL185W, strain tfp1, hits give low values",0.95
same,normalized growth,"locus YDL192W, strain arf1, hits give low values",0.988
same,normalized growth,"locus YDR001C, strain nth1, hits give low values",0.987
same,normalized growth,"locus YDR069C, strain doa4, hits give low values",1.02
same,normalized growth,"locus YDR101C, strain arx1, hits give low values",1.01
same,normalized growth,"locus YDR137W, strain rgp1, hits give low values",0.889
same,normalized growth,"locus YDR159W, strain sac3, hits give low values",0.999
same,normalized growth,"locus YDR162C, strain NBP2, hits give low values",1.01
same,normalized growth,"locus YDR195W, strain ref2",0.989
same,normalized growth,"locus YDR297W, strain sur2, hits give low values",1.02
same,normalized growth,"locus YDR318W, strain mcm21, hits give low values",0.973
same,normalized growth,"locus YDR334W, strain swr1, hits give low values",1
same,normalized growth,"locus YDR335W, strain msn5, hits give low values",0.995
same,normalized growth,"locus YDR388W, hits give low values",0.984
same,normalized growth,"locus YDR392W, strain spt3, hits give low values",0.848
same,normalized growth,"locus YDR502C, strain sam2, hits give low values",0.955
same,normalized growth,"locus YEL003W, strain gim4, hits give low values",1.02
same,normalized growth,"locus YEL037C, strain rad23, hits give low values",1
same,normalized growth,"locus YEL061C, strain CIN8 (second series), hits give low values",0.995
same,normalized growth,"locus YER015W, strain faa2, hits give low values",0.997
same,normalized growth,"locus YER016W, strain bim1, hits give low values",1
same,normalized growth,"locus YER110C, hits give low values",0.968
same,normalized growth,"locus YER111C, strain swi4, hits give low values",0.997
same,normalized growth,"locus YER155C, strain BEM2 (second series), hits give low values",1.02
same,normalized growth,"locus YER155C, strain BEM2, hits give low values",0.989
same,normalized growth,"locus YER167W, strain BCK2, hits give low values",0.988
same,normalized growth,"locus YFR010W, strain ubp6, hits give low values",1.02
same,normalized growth,"locus YGL078C, strain dbp3, hits give low values",1
same,normalized growth,"locus YGL086W, strain mad1, hits give low values",0.996
same,normalized growth,"locus YGL167C, strain pmr1, hits give low values",0.971
same,normalized growth,"locus YGL173C, strain kem1, hits give low values",1.01
same,normalized growth,"locus YGL227W, strain vid30, hits give low values",0.996
same,normalized growth,"locus YGL240W, strain doc1, hits give low values",1.02
same,normalized growth,"locus YGL248W, strain PDE1, hits give low values",1.02
same,normalized growth,"locus YGL253W, strain hxk2, hits give low values",1.02
same,normalized growth,"locus YGR135W, strain pre9, hits give low values",0.954
same,normalized growth,"locus YGR252W, strain gcn5, hits give low values",1.06
same,normalized growth,"locus YHR013C, strain ard1, hits give low values",0.978
same,normalized growth,"locus YHR027C, strain rpn1, hits give low values",0.987
same,normalized growth,"locus YHR030C, strain SLT2, hits give low values",0.993 and 1.06
same,normalized growth,"locus YHR079C, strain IRE1 (second series), hits give low values",0.959
same,normalized growth,"locus YHR079C, strain IRE1, hits give low values",1.05
same,normalized growth,"locus YHR094C, strain hxt1, hits give low values",0.983
same,normalized growth,"locus YHR129C, strain ARP1, hits give low values",1.01
same,normalized growth,"locus YHR142W, strain chs7, hits give low values",0.965
same,normalized growth,"locus YHR200W, strain rpn10, hits give low values",0.986
same,normalized growth,"locus YIL066C, strain RNR3, hits give low values",1
same,normalized growth,"locus YIL073C, strain SPO22, hits give low values",0.905
same,normalized growth,"locus YIL125W, strain kgd1, hits give low values",0.992
same,normalized growth,"locus YIR030C, strain dcg1, hits give low values",0.957
same,normalized growth,"locus YJL092W, strain hpr5, hits give low values",0.991
same,normalized growth,"locus YJL095W, strain BCK1 (second series), hits give low values",0.999
same,normalized growth,"locus YJL095W, strain BCK1, hits give low values",1.11 and 1.04
same,normalized growth,"locus YJL115W, strain asf1, hits give low values",0.995
same,normalized growth,"locus YJL129C, strain trk1, hits give low values",0.948
same,normalized growth,"locus YJL134W, strain LCB3, hits give low values",0.993
same,normalized growth,"locus YJL154C, strain vps35, hits give low values",0.985
same,normalized growth,"locus YJL164C, strain tpk1, hits give low values",0.974
same,normalized growth,"locus YJL166W, strain qcr8, hits give low values",0.999
same,normalized growth,"locus YJL168C, strain set2, hits give low values",0.965
same,normalized growth,"locus YJL187C, strain SWE1 (second series), hits give low values",1
same,normalized growth,"locus YJL187C, strain SWE1, hits give low values",0.989
same,normalized growth,"locus YJR043C, strain POL32, hits give low values",1.04
same,normalized growth,"locus YJR066W, strain TOR1, hits give low values",0.984
same,normalized growth,"locus YKL009W, strain mrt4, hits give low values",0.996
same,normalized growth,"locus YKL068W, hits give low values",0.985
same,normalized growth,"locus YKL085W, strain MDH1 (second series), hits give low values",0.973
same,normalized growth,"locus YKL085W, strain MDH1, hits give low values",0.973
same,normalized growth,"locus YKL160W, strain elf1, hits give low values",0.983
same,normalized growth,"locus YKL190W, strain CNB1, hits give low values",0.99
same,normalized growth,"locus YKR001C, strain vps1, hits give low values",0.946
same,normalized growth,"locus YKR026C, strain gcn3, hits give low values",1
same,normalized growth,"locus YKR091W, strain srl3, hits give low values",0.995
same,normalized growth,"locus YLL001W, strain dnm1, hits give low values",0.962
same,normalized growth,"locus YLL026W, hits give low values",1
same,normalized growth,"locus YLL041C, strain sdh2, hits give low values",0.998
same,normalized growth,"locus YLR027C, strain aat2, hits give low values",1
same,normalized growth,"locus YLR039C, strain RIC1, hits give low values",0.979
same,normalized growth,"locus YLR058C, strain SHM2, hits give low values",1.01
same,normalized growth,"locus YLR102C, strain apc9, hits give low values",0.983
same,normalized growth,"locus YLR113W, strain HOG1, hits give low values",1.03
same,normalized growth,"locus YLR221C, strain rsa3, hits give low values",1.04
same,normalized growth,"locus YLR258W, strain gsy2, hits give low values",1.01
same,normalized growth,"locus YLR262C, strain YPT6 (second series), hits give low values",0.878
same,normalized growth,"locus YLR268W, strain sec22, hits give low values",0.975
same,normalized growth,"locus YLR320W, strain mms22, hits give low values",1.02
same,normalized growth,"locus YLR330W, strain CHS5, hits give low values",0.985
same,normalized growth,"locus YLR342W, strain FKS1, hits give low values",1
same,normalized growth,"locus YLR357W, strain rsc2, hits give low values",0.95
same,normalized growth,"locus YLR370C, strain arc18, hits give low values",0.99
same,normalized growth,"locus YLR371W, strain rom2, hits give low values",0.97
same,normalized growth,"locus YLR384C, strain iki3, hits give low values",0.988
same,normalized growth,"locus YLR418C, strain cdc73, hits give low values",0.948
same,normalized growth,"locus YML016C, strain PPZ1, hits give low values",1
same,normalized growth,"locus YML032C, strain rad52, hits give low values",0.995
same,normalized growth,"locus YML120C, strain ndi1, hits give low values",0.966
same,normalized growth,"locus YML124C, strain tub3, hits give low values",0.971
same,normalized growth,"locus YMR058W, strain fet3, hits give low values",1.01
same,normalized growth,"locus YMR078C, strain ctf18, hits give low values",0.961
same,normalized growth,"locus YMR125W, strain sto1, hits give low values",0.973
same,normalized growth,"locus YMR129W, hits give low values",0.995
same,normalized growth,"locus YMR205C, strain PFK2, hits give low values",0.936
same,normalized growth,"locus YMR223W, strain ubp8, hits give low values",0.978
same,normalized growth,"locus YMR231W, strain pep5, hits give low values",0.995
same,normalized growth,"locus YMR263W, strain SAP30, hits give low values",0.989
same,normalized growth,"locus YMR307W, strain GAS1, hits give low values",1.67 [resistant] (active)
same,normalized growth,"locus YNL067W, strain RPL9B, hits give low values",1.01
same,normalized growth,"locus YNL071W, strain lat1, hits give low values",0.993
same,normalized growth,"locus YNL128W, strain TEP1, hits give low values",1
same,normalized growth,"locus YNL153C, strain GIM3, hits give low values",1
same,normalized growth,"locus YNL183C, strain NPR1, hits give low values",0.994
same,normalized growth,"locus YNL209W, strain ssb2, hits give low values",0.991
same,normalized growth,"locus YNL233W, strain BNI4, hits give low values",1.01
same,normalized growth,"locus YNL248C, strain rpa49, hits give low values",1.03
same,normalized growth,"locus YNL250W, strain rad50, hits give low values",0.915
same,normalized growth,"locus YNL271C, strain bni1, hits give low values",0.973
same,normalized growth,"locus YNL298W, strain CLA4, hits give low values",1.01
same,normalized growth,"locus YNL307C, strain MCK1, hits give low values",0.95
same,normalized growth,"locus YNL322C, strain KRE1 (second series), hits give low values",0.982
same,normalized growth,"locus YNR049C, strain mso1, hits give low values",1.01
same,normalized growth,"locus YNR052C, strain pop2, hits give low values",0.99
same,normalized growth,"locus YOL012C, strain htz1",1.04
same,normalized growth,"locus YOL147C, strain pex11, hits give low values",0.968
same,normalized growth,"locus YOR001W, strain rrp6, hits give low values",1.02
same,normalized growth,"locus YOR061W, strain CKA2, hits give low values",1
same,normalized growth,"locus YOR069W, strain VPS5, hits give low values",0.994
same,normalized growth,"locus YOR070C, strain gyp1, hits give low values",0.999
same,normalized growth,"locus YOR080W, strain dia2, hits give low values",1.02
same,normalized growth,"locus YOR083W, strain WHI5, hits give low values",0.984
same,normalized growth,"locus YOR106W, strain vam3, hits give low values",0.967
same,normalized growth,"locus YOR136W, strain idh2, hits give low values",0.977
same,normalized growth,"locus YOR144C, strain elg1, hits give low values",0.989
same,normalized growth,"locus YOR184W, strain ser1, hits give low values",1.03
same,normalized growth,"locus YOR231W, strain MKK1, hits give low values",1.06
same,normalized growth,"locus YOR265W, strain rbl2, hits give low values",0.987
same,normalized growth,"locus YOR270C, strain vph1, hits give low values",1.01
same,normalized growth,"locus YOR290C, strain snf2, hits give low values",0.967
same,normalized growth,"locus YOR316C, strain cot1, hits give low values",0.962
same,normalized growth,"locus YPL051W, strain arl3, hits give low values",1.02
same,normalized growth,"locus YPL055C, strain LGE1, hits give low values",1.06
same,normalized growth,"locus YPL078C, strain atp4, hits give low values",0.969
same,normalized growth,"locus YPL106C, strain sse1, hits give low values",0.983
same,normalized growth,"locus YPL240C, strain hsp82, hits give low values",1
same,normalized growth,"locus YPL256C, strain CLN2, hits give low values",1.02
same,normalized growth,"locus YPR119W, strain clb2, hits give low values",0.947
same,normalized growth,"locus YPR141C, strain kar3, hits give low values",0.968
same,normalized growth,"locus YPR163C, strain tif3, hits give low values",0.98
same,normalized growth,"locus YPR167C, strain met16, hits give low values",0.968
same,normalized growth,"strain wtn01, hits give low values",0.991
